Experiment [1] can be described thus: AP1 Signaling Pathway (AID 357; active means well fitted curve in either direction with a large enough effect, not every such curve was filed as active;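 further: ME-180 reporter cells stimulated with EGF at its EC50 level; on the % scale 0 is the no-effect control and ±100 the full control effect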). Put shortly:
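First, ME-180 AP-1-bla cells were cultured overnight at 37 °C in low-serum Opti-MEM. Next, titrated compounds with EC50 EGF were incubated 5 hours. Finally, CCF4 was added for 2.5 hours and the 460/530 nm ratio recorded.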

For experiment [2], the target named is Cytochrome P450 1A2 (Homo sapiens) (UniProt P05177). As to the kind of experiment: p450-cyp1a2 (AID 410; calls by dose curve; further: potency means the concentration at half of the fitted maximal effect;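 on activity change, negative = inhibition: -100% = full effect of reference inhibitor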). In outline: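 Read-out is luminescence from luciferin produced by CYP1A2 demethylation of Luciferin-ME (100uM, at Km). Detection reagent stopped the 60 min NADPH-dependent reaction; signals were normalized to 57 uM furafylline.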
Experiment [3] in a line: NFAT Signaling Pathway (AID 444; active means well fitted curve in either direction with a large enough effect, not every such curve was filed as active;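 further: carbachol stimulus at about its EC50 of 1 µM final; on the % scale 0 is the no-effect control and ±100 the full control effect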). Conditions: Jurkat NFAT-bla M1, carbachol, beta-lactamase ratio, 5 h; at 17.2 µM (top of the series) unless noted. In outline: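 Jurkat cells carrying an NFAT-driven β-lactamase reporter and co-transfected muscarinic M1 receptor were treated with compound plus carbachol (1 uM final, an EC50 level) for 5 h at 37 °C. CCF4 loading followed for 1 h at RT; 460/530 nm ratio gave %activity.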

The nature of experiment [4]: Stat Signaling Pathway (AID 446; active means well fitted curve in either direction with a large enough effect, not every such curve was filed as active;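 further: ME-180 cervical cancer cells given 40 pM IL-6 alongside compound; SIE-controlled beta-lactamase reporter measured as 460/530 nm FRET emission ratio; on the % scale 0 is the no-effect control and ±100 the full control effect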). In outline: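 Emission at 460 and 530 nm (excitation 405 nm) reports SIE-controlled beta-lactamase in ME-180 cells. Cells received compound with 40 pM IL-6 for 5 hrs at 37 C; data scaled between 300 pM IL-6 and 125 nM JAK-inhibitor controls.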
In experiment [5] the target is Mitogen-activated protein kinase 10 (Mus musculus) (UniProt Q61831). Kind of experiment: JNK3 AlphaScreen Assay (AID 530; active means well fitted curve in either direction with a large enough effect, not every such curve was filed as active;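 further: kinase came from lysate of stimulated human HepG2 cells; signal reports phosphorylation of biotinylated GST-cJun 1-79 at Ser73 with 10 µM ATP; on the % scale 0 is the no-effect control and ±100 the full control effect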). In outline:
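Biotinylated GST-cJun(1-79) served as substrate for JNK3 in HepG2 lysates stimulated with IL-1beta and TNF-alpha. ATP was 10 uM final, pH 7.6. Ser73 phosphorylation was quantified by AlphaScreen (680 nm excitation).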

Experiment [6] concerns the target Glucocorticoid receptor (Homo sapiens) (UniProt P04150). Kind of experiment: GR-GFP Redistribution (AID 450;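 active means compounds whose dose series gives a full or clear partial fitted curve of increased nuclear translocation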; further: potency means the concentration at half of the fitted maximal effect). As to conditions: U2OS GR-GFP nuclear translocation, laser cytometry, 2 h.
For experiment [7] the target is unchanged. As to the kind of experiment: GR-EFC Redistribution (AID 451; calls by dose curve; further: potency means the concentration at half of the fitted maximal effect). Conditions: CHO-K1 GR-EFC translocation, beta-gal luminescence, 2 h. Put shortly:
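CHO-K1 cells stably expressing nuclear-localized β-gal enzyme acceptor and GR fused C-terminally to the enzyme donor fragment; ligand-driven nuclear translocation restores β-gal by complementation. Compounds titrated up to 46 uM final, 2 h at 37 °C; luminescence read.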

Experiment [8] is described as follows: Cell Viability - BJ (AID 421; calls by dose curve;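 further: potency means the concentration at half of the fitted maximal effect; cells exposed to compound for 40 hours at 37 °C before readout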). As to conditions: BJ fibroblast viability, qHTS. Put shortly: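 Cytotoxicity in human BJ foreskin fibroblasts is scored as loss of cellular ATP after a 40-hour exposure, measured by luciferase luminescence. Controls are DMSO and 100 uM tamoxifen.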
(In general: qHTS replaces the single test concentration by a dilution series.)

Experiment [9] can be described thus: Cell Viability - Jurkat (AID 426;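 active means dose-dependent loss of cell ATP signal giving a full or clear fitted curve, ranked by lower potency value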;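 further: potency means the concentration at half of the fitted maximal effect; cells exposed to compound for 40 hours at 37 °C before ATP read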). As to conditions: qHTS. In outline: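 Cytotoxicity was scored as loss of cellular ATP, measured by luciferase-based luminescence, in Jurkat clone E6-1 cells after 40 h compound treatment; tamoxifen and doxorubicin served as positive controls.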
Experiment [10] can be described thus: Cell Viability - Hek293 (AID 427;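 active means compounds whose dose-response curve shows a full or clear partial loss of cell viability, called from curve shape rather than a numeric limit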;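 further: potency means the concentration at half of the fitted maximal effect; cells exposed to compound for 40 hours at 37 °C before reading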). As to conditions: qHTS. In outline:
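qHTS, human embryonic kidney (adenovirus-transformed) cells; 40 hr cpd, 37 °C; CellTiter-Glo ATP luminescence. Norm: DMSO = 0, 100 uM tamoxifen = 100% inhibition. Hill-fit AC50.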

Experiment [11] can be described thus: Cell Viability - HepG2 (AID 433; calls by dose curve; further: potency means the concentration at half of the fitted maximal effect). Conditions: qHTS. Put shortly:
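Read-out is luciferase-based quantitation of cellular ATP as a measure of viable HepG2 cells after 40 h treatment at 37 °C. Signal decrease is scaled between DMSO-only and 100 uM tamoxifen controls, with AC50 fitted by the Hill equation.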

A short description of experiment [12]: Cell Viability - MRC5 (AID 434; calls by dose curve;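 further: potency means the concentration at half of the fitted maximal effect; cells exposed to compound for 40 hours at 37 °C; potency reflects cytotoxicity seen as loss of intracellular ATP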). As to conditions: MRC5 lung fibroblast viability, qHTS. Put shortly:
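Decrease in intracellular ATP, quantified by luciferase light output, reflects compound toxicity toward MRC5 cells exposed for 40 hr in complete culture medium. Concentration-response curves, scaled between DMSO and 100 uM tamoxifen, gave AC50 values.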

Experiment [13] is described as follows: Cell Viability - SK-N-SH (AID 435; calls by dose curve;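 further: potency means the concentration at half of the fitted maximal effect; compound exposure lasted 40 h at 37 °C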). As to conditions: SK-N-SH neuroblastoma cell viability qHTS. In outline:
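Luminescent ATP signal served as the viability read-out after 40 hours of compound treatment of human neuroblastoma SK-N-SH cells. Concentration-response data, scaled between DMSO and 100 uM tamoxifen, gave AC50 values by standard Hill modeling.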

A short description of experiment [14]: Cell Viability - N2a (AID 540).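 Further: cells exposed to compound for 40 h at 37 °C; plate controls were DMSO alone for no effect and tamoxifen control for full effect; nearly all actives have a fitted effect of over 45% in size.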 As to conditions: N2a mouse neuroblastoma cell viability; at 92.2 µM (top of the series). Put shortly:
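In this qHTS cytotoxicity screen, ATP-dependent luciferase luminescence reports viable N2a cells after a 40 hr compound exposure in complete culture medium. Potencies are AC50 values from standard Hill equation fits.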

The nature of experiment [15]: Cell Viability - NIH 3T3 (AID 541).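 Further: plate controls were DMSO alone for no effect and tamoxifen positive control for full effect; nearly all actives have a fitted effect of over 25% in size.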 As to conditions: NIH 3T3 cell viability, qHTS; activity change, negative = cytotoxicity: at 92.2 µM (top of the series). In outline: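 In this cytotoxicity screen, acute toxicity is scored as an ATP drop measured by CellTiter-Glo in NIH 3T3 fibroblasts following a 40 hr, 37 °C incubation with compound.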
The nature of experiment [16]: Cell Viability - HUV-EC-C (AID 542). Further: on the % scale 0 is the no-effect control and ±100 the full control effect; nearly all actives have a fitted effect of over 35% in size. Put shortly:
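Concentration-dependent ATP loss in HUV-EC-C cells is the measure. Exposure lasts 40 hr at 37 °C; luminescence follows CellTiter-Glo addition, and Hill fits give AC50.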

Experiment [17] is described as follows: Cell Viability - H-4-II-E (AID 543). Further: nearly all actives have a fitted effect of over 35% in size. Further: potency means the concentration at half of the fitted maximal effect. Put shortly:
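AC50 from Hill-modelled qHTS concentration-response curves. H-4-II-E rat hepatoma cells in complete medium, 40 hr exposure at 37 °C, viability by CellTiter-Glo ATP luminescence.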

Experiment [18] in a line: Cell Viability - SH-SY5Y (AID 544). Further: nearly all actives have a fitted effect of over 55% in size. Further: potency means the concentration at half of the fitted maximal effect. Put shortly:
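Quantitative HTS in SH-SY5Y neuroblastoma cells, 40 hr treatment at 37 °C, ATP content by luciferase luminescence; AC50 from Hill fits.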

The nature of experiment [19]: Cell Viability - Mesenchymal (AID 546).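 Further: cells exposed to compound for 40 hours before reading; 0% = DMSO only and -100% = 100 µM tamoxifen.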 In outline: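 In this qHTS cytotoxicity format, glomerulus-derived human mesenchymal kidney cells received compound for 40 hr, then luciferase-based ATP quantitation. Concentration-response data were fitted with the Hill equation.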

Each structure is given as a SMILES string. A number with no mark means an inactive call. Results filed as inconclusive are left out. Activity calls are given as the source filed them. Unless noted, the call rests on the fitted dose curve; in most records, active means well fitted curve in the direction sought with a large enough effect; inconclusive means small, poorly fitted or top-dose-only effect, or another doubt; inactive means no such curve, though single readings can be large; an effect the other way counts as inactive or inconclusive.

Cytochrome P450 1A2 (Homo sapiens), sequence (P05177 whole entry, looked up): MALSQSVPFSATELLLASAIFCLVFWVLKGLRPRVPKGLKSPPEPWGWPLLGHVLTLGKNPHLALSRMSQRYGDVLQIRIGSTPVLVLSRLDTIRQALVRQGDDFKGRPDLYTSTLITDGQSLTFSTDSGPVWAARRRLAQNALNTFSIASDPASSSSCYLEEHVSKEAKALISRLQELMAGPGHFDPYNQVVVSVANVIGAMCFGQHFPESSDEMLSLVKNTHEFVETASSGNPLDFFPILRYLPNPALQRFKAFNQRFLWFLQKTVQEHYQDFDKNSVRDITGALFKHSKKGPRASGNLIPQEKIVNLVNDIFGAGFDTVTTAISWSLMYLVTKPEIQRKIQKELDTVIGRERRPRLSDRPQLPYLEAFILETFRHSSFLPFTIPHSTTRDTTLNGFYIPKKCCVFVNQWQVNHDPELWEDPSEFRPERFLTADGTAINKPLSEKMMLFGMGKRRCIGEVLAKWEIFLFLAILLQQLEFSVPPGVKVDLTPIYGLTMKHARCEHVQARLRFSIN
Glucocorticoid receptor (Homo sapiens), sequence (P04150 whole entry, looked up): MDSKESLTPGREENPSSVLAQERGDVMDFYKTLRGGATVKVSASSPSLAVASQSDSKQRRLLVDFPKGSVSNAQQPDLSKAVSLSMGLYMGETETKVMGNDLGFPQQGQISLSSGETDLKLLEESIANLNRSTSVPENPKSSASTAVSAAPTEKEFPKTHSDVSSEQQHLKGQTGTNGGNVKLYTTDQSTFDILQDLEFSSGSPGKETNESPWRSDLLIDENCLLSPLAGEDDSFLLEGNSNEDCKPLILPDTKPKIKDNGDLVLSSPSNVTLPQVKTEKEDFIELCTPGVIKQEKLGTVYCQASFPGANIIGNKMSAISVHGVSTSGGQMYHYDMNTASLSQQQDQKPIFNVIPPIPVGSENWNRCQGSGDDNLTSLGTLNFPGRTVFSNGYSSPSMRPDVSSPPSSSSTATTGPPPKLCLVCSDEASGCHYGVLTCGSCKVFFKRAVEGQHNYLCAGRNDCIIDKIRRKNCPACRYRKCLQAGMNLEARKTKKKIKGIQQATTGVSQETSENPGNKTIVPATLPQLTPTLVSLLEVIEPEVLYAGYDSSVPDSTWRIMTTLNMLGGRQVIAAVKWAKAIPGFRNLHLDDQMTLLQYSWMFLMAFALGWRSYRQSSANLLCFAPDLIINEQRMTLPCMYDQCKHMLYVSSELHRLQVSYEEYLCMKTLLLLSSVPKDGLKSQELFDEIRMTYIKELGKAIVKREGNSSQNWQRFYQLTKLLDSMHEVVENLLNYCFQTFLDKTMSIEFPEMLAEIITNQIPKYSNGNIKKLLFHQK

In the case of `CNC(=O)c1c(I)c(C(=O)NCC(=O)Nc2c(I)c(C(=O)O)c(I)c(C(=O)NCCO)c2I)c(I)c(N(C)C(C)=O)c1I`, the molecule was called inactive in experiment [1], in experiment [4] and in [5]. Further, in experiment [2], the Potency result was “inactive”. Also, the activity change, negative = inhibition in experiment [3] is -16%.
Consider `COc1cc(S(C)=O)ccc1-c1nc2ncccc2[nH]1` (stereo not drawn), for which the molecule was called inactive in experiment [1] and in experiment [4]. Moreover, the Potency is 0.251 µM (active) in experiment [2], > 20.6 µM in experiment [6] and > 20.6 µM in experiment [7]. Further, the activity change, negative = inhibition in experiment [3] is 21.1%.
For the molecule `CO`, the Potency in experiment [8], in experiment [9], in experiment [10], in experiment [11], in [12] and in [13] was > 92 µM in each case. Besides, the outcome in experiment [5] and in experiment [19] was inactive. The results for the activity change, negative = cytotoxicity in experiment [14] and in [15] were 8.2% and -1.78%, respectively. Besides, the Potency entry in experiment [16], in experiment [17] and in experiment [18] was “inactive” throughout.
In the case of `CN1CCc2c(c3ccccc3n2Cc2ccccc2)C1`, the molecule was classed as inactive in experiment [1], in experiment [4] and in experiment [5]. Also, the Potency in experiment [2] was 5.01 µM (active).
Consider `O=C(O)CCC(=O)c1ccc(-c2ccccc2)cc1`, for which the molecule was called inactive in experiment [1], in experiment [4] and in [5]. Also, the results for the Potency in [2], in experiment [6] and in [7] were 12.6 µM (active), > 20.6 µM and > 20.6 µM, respectively. The activity change, negative = inhibition in experiment [3] is -7.68%.
As for `Cc1cc(C)c(NC(=O)C[C@H](CC(=O)O)c2cccc3ccccc23)c(C(=O)N2CCC3(CCCC3)CC2)c1`, the call in experiment [1], in [4] and in [5] was inactive. The Potency result in experiment [2] was “inactive”. Besides, the activity change, negative = inhibition in experiment [3] was -7.66% [at 38 µM]. Moreover, the Potency in experiment [6] and in experiment [7] was > 46 µM each time.
With `Nc1ncnc2c1ncn2[C@H]1CC[C@@H](CO)O1`, the Potency in experiment [8], in experiment [9], in [10], in [11], in experiment [12] and in experiment [13] was > 92 µM throughout. Moreover, the molecule was classed as inactive in [5] and in experiment [19]. In addition, the activity change, negative = cytotoxicity in [14] is 6.32%; in experiment [15], 7.1%. For the same molecule, the Potency result in [16], in experiment [17] and in experiment [18] was “inactive” in each case.
With `CCOC(C)OCC`, the Potency in experiment [8], in [9], in experiment [10], in [11], in [12] and in [13] was > 92 µM in each case. In addition, the molecule was called inactive in experiment [5] and in experiment [19]. The activity change, negative = cytotoxicity in experiment [14] is -0.722%; in experiment [15], -3.45%. For the same molecule, the Potency entry in [16], in [17] and in experiment [18] was “inactive” in each case.
Consider `C[C@H](CCC(=O)O)[C@H]1CC[C@H]2[C@@H]3[C@H](O)C[C@@H]4C[C@H](O)CC[C@]4(C)[C@H]3C[C@H](O)[C@]12C`, for which the Potency in experiment [8], in [9], in experiment [10], in [11], in [12] and in [13] was > 92 µM in each case. Besides, the molecule was called inactive in [5] and in [19]. In addition, the figures for the activity change, negative = cytotoxicity in experiment [14] and in [15] were -9.32% and -13.2%, respectively. Moreover, the Potency result in [16], in [17] and in [18] was “inactive” in each case.
Consider `CO/N=C(/C(=O)N[C@@H]1C(=O)N2C(C(=O)O)=C(COC(N)=O)CS[C@H]12)c1ccco1`, for which the Potency in experiment [8], in experiment [9], in [10], in [11], in [12] and in experiment [13] was > 92 µM in each case. The molecule was called inactive in experiment [5] and in [19]. Moreover, the results for the activity change, negative = cytotoxicity in experiment [14] and in experiment [15] were 8.73% and -7.55%, respectively. Further, the Potency entry in [16], in [17] and in [18] was “inactive” in each case.
As to `O=c1n(CC2CO2)c(=O)n(CC2CO2)c(=O)n1CC1CO1` (stereo not drawn), the Potency in experiment [8] was 30.6 µM (active); in experiment [9], 14.7 µM (active); in experiment [12], 51.4 µM (active); in [17], 39.8 µM (active); in experiment [18], 0.631 µM (active). Besides, in [15], the activity change, negative = cytotoxicity was -138% (active).
With `Nc1nccs1`, the Potency in [8], in [9], in experiment [10], in experiment [11], in experiment [12] and in experiment [13] was > 92 µM each time. The molecule was called inactive in experiment [5] and in experiment [19]. Also, the activity change, negative = cytotoxicity was 4.71% in experiment [14] and -0.295% in experiment [15]. The Potency result in [16], in [17] and in [18] was “inactive” in each case.
`c1ccc2ccccc2c1`: the Potency in experiment [8], in [9], in [10], in experiment [11], in experiment [12] and in experiment [13] was > 92 µM each time. Besides, the outcome in experiment [5] and in experiment [19] was inactive. For the same molecule, the activity change, negative = cytotoxicity in [14] was 6.48%; in experiment [15], 0.772%. Also, the Potency entry in experiment [16], in experiment [17] and in experiment [18] was “inactive” each time.
For `O.O.O.O.O.O.O.O=S(=O)([O-])[O-].[Co+2]`, the Potency in experiment [8], in experiment [10], in experiment [11], in experiment [12] and in experiment [13] was > 92 µM in each case. Moreover, the activity change, negative = cytotoxicity in [14] was -16.8%; in experiment [15] it was -26.9%. Also, the Potency result in experiment [16] and in experiment [18] was “inactive” each time. In addition, in [19], the result was inactive.
As to `CC(C)O`, the Potency in experiment [8], in experiment [9], in experiment [10], in experiment [11], in [12] and in [13] was > 92 µM throughout. Also, the outcome in experiment [5] and in experiment [19] was inactive. In addition, the activity change, negative = cytotoxicity in [14] is -11.4%. The Potency result in [16], in [17] and in experiment [18] was “inactive” throughout.

Source of the values: PubChem BioAssay (NCATS).
